Experiment [1] deals with Neuropilin-2 / VEGF-C interaction (human). The experiment can be described thus: small molecules blocking Neuropilin-2/VEGF-C interaction – biochemical, microplate binding format, z-score (AID 743281). The note with it: microplate NRP2/VEGF-C binding assay; stronger effect = lower value.
Experiment [2] has as its target ATP-dependent translocase ABCB1 (Homo sapiens) (UniProt P08183). Nature of the experiment: P-glycoprotein substrate transport blockade – cell-based (AID 377; in the data active means fluorescence slope change above about 50%). The note with it: MDR1-expressing cells, fluorescent substrate accumulation slope; stronger effect = higher value; concentration not given here.
Experiment [3] can be described thus: viability loss in pontine glioma line – cell-based, SU-DIPG-XIII, MIPE5.0, CellTiter-Glo, qHTS, dose response (AID 1347064; cut-off not given, nearly all actives have AC50 up to about 23 µM;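 on AC50: cells exposed to compound for 48 hours before the viability read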). The note with it: CellTiter-Glo ATP luminescence.
Experiment [4] in a line: viability loss in pontine glioma line – cell-based, SU-DIPG-XXV, MIPE5.0, CellTiter-Glo, qHTS, dose response (AID 1347065; cut-off not given, nearly all actives have AC50 up to about 26 µM;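 further: cells exposed to compound for 48 hours before ATP readout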). As to conditions: CellTiter-Glo ATP luminescence.
Experiment [5] in a line: growth inhibition, single agents and combos, LFS_MB_1R, cell-based, cisplatin or BGB combos, synergistic combos for chromothripsis tumors (AID 1671452; in the data active means inhibition above about 80%;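 further: cells exposed for 96 hours before readout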). As to conditions: LFS_MB_1R medulloblastoma cells, stronger effect = higher value.
A short description of experiment [6]: growth inhibition, single agents and combos, CRL2098, cell-based, BGB or cisplatin IC20 combos, synergistic combos for chromothripsis tumors (AID 1671454; in the data active means inhibition above about 80%;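 further: cells exposed for 96 h before readout; 0% = vehicle DMSO and 100% = killing by high DMSO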). As to conditions: CRL2098 osteosarcoma cells, drug combinations, stronger effect = higher value.
Experiment [7] in a line: growth inhibition, single agents and combos, HD-MB03, cell-based, BGB or cisplatin IC20 combos, synergistic combos for chromothripsis tumors (AID 1671455; in the data active means inhibition above about 83%;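 further: 0% = vehicle DMSO and 100% = high DMSO as cytotoxic control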). As to conditions: HD-MB03 medulloblastoma cells, stronger effect = higher value.
Experiment [8] is described as follows: growth inhibition, single agents and combos, UWB1.289, cell-based, BGB or cisplatin combos, synergistic combos for chromothripsis tumors (AID 1671456; in the data active means inhibition above about 80%;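 further: cells exposed to compound for four days; 0% = vehicle DMSO and 100% = killing by high DMSO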). The note with it: UWB1.289 ovarian carcinoma cells, stronger effect = higher value.
Experiment [9] can be described thus: growth inhibition, single agents and combos, LFS_MB_2R, cell-based, cisplatin combos, synergistic combos for chromothripsis tumors (AID 1671457; in the data active means inhibition above about 80%;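 further: cells exposed to compound for four days before readout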). As to conditions: LFS_MB_2R medulloblastoma cells, stronger effect = higher value.
Experiment [10] in a line: UWB1.289_BRCA1 ovarian cancer growth, cell-based, BGB or cisplatin combinations (AID 1671459; in the data active means inhibition above about 80%). As to conditions: UWB1.289 BRCA1 ovarian carcinoma, drug combinations, stronger effect = higher value.
Experiment [11] is described as follows: drug combination toxicity in non-malignant astrocytes – cell-based, BGB or cisplatin IC20 combos, cytotoxicity control for chromothriptic childhood tumor combination screen (AID 1671460; in the data active means inhibition above about 80%;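 further: cells exposed to compounds for 96 hours before viability readout; 0% = vehicle and 100% = killing control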). As to conditions: Human astrocytes, viability inhibition, drug combinations, at 0.5 µM, stronger effect = higher value.
A short description of experiment [12]: antimalarial activity against Dd2 strain (AID 2302;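 active means growth inhibition above 50% at the single 2 µM test dose, taken to imply half-maximal potency below 2 µM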;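 further: 0% = DMSO untreated growth and 100% = chloroquine plus artemisinin killed control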). The note with it: P. falciparum Dd2 in RBCs, LDH growth readout, 72 h; at 2 µM; stronger effect = higher value.
Experiment [13] in a line: human hepatoma cell viability loss – ATP luminescence, cytotoxicity control for P. falciparum antimalarial project, primary screen (AID 2303;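 active means inhibition above 50%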;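 further: 0% = DMSO wells and 100% = digitonin-killed cells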). The note with it: HepG2 viability, 24-48 h, at 10 µM, stronger effect = higher value.
Experiment [14] concerns the target L-lactate dehydrogenase (Plasmodium falciparum (isolate CDC / Honduras)) (UniProt Q27743). The experiment can be described thus: PfLDH activity inhibition – cell lysate, 3D7 strain, counter-screen for P. falciparum growth inhibition project (AID 2304).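 Further: 0% = vehicle and 100% = reference inhibitor.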 As to conditions: P. falciparum 3D7 crude extract, LDH APAD/NBT absorbance; at 2 µM; stronger effect = higher value.
Experiment [15] is described as follows: inhibition of 3D7 malaria parasite growth – strain 3D7 (AID 2306).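 Further: 0% = DMSO wells and 100% = chloroquine plus artemisinin control wells.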 As to conditions: P. falciparum 3D7 erythrocytic growth, LDH absorbance, 72 h; at 2 µM; stronger effect = higher value.
Experiment [16] can be described thus: selective SMN2 exon splicing luciferase activators – cell-based, SMN2/SMN1 luciferase reporters (AID 1598). The note with it: SMN2 vs SMN1 luciferase splicing reporter cells, at 10 µM; SMN1 luciferase ratio: measured here: SMN1 luciferase reporter average; SMN2 luciferase ratio: measured here: SMN2 luciferase reporter average, stronger effect = higher value; SMN2/SMN1 luciferase ratio: stronger effect = higher value.

Experiment [17] is described as follows: chitosan synthesis blockers in C. neoformans – flow cytometry, Cibacron Brilliant Red staining (AID 1347148).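 Further: compound exposure lasted three days at 37 degrees C.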 The note with it: Cryptococcus neoformans chitosan, stronger effect = lower value; at 99.1 µM unless noted.
Experiment [18] can be described thus: rescue of PC12 cells from polyQ htt toxicity – LDH release (AID 1610). As to conditions: PC12 mutant huntingtin toxicity, final LDH at 4 uM, stronger effect = lower value.
The mark [19] stands for this setting: measured here: combination with cisplatin, at 0.5 µM.
Where [20] appears, read: measured here: combination with cisplatin, at 5 µM.

The results in this text go back to PubChem BioAssay.

Several values for one entry are separate records, joined by “and”; a condition that tells them apart may be missing. Equal values may be shown once. Records with an inconclusive call do not appear. Activity calls are given as the source filed them. Unless noted, how the calls were made is not given here.

Chain of ATP-dependent translocase ABCB1 (Homo sapiens) (P08183 whole entry, looked up): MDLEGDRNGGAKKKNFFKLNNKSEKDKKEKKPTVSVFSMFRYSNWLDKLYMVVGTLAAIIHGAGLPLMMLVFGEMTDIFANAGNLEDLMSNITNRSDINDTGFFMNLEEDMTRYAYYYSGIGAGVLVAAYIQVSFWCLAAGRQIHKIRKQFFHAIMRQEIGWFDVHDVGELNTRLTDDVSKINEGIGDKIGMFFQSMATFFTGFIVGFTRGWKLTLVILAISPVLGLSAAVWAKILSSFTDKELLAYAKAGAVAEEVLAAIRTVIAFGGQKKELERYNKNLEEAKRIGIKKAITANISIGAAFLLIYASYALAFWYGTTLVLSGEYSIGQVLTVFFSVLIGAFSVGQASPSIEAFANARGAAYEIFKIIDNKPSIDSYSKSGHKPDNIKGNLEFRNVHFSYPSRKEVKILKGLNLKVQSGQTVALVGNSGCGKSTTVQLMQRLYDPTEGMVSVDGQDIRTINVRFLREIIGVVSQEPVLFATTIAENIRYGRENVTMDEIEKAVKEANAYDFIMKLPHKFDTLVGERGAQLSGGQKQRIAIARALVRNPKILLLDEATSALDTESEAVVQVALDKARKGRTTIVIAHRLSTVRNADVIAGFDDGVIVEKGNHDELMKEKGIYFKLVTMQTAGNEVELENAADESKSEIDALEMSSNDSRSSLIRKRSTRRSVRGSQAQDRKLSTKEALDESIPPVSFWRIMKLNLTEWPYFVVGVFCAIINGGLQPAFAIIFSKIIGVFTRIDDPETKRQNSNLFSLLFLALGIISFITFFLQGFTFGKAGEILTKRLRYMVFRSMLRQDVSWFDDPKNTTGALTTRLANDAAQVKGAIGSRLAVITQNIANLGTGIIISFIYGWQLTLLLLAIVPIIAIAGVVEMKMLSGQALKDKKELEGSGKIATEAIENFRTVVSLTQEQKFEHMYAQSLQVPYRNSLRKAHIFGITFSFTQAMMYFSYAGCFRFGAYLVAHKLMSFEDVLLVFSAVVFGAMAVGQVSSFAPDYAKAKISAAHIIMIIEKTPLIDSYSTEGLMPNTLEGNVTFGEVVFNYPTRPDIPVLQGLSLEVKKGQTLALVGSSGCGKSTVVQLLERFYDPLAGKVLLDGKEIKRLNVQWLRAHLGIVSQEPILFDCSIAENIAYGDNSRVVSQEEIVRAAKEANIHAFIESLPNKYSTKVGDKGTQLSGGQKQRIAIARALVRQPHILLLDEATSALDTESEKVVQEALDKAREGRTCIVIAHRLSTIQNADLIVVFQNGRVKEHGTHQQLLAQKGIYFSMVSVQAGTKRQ
Chain of L-lactate dehydrogenase (Plasmodium falciparum (isolate CDC / Honduras)) (Q27743 whole entry, looked up): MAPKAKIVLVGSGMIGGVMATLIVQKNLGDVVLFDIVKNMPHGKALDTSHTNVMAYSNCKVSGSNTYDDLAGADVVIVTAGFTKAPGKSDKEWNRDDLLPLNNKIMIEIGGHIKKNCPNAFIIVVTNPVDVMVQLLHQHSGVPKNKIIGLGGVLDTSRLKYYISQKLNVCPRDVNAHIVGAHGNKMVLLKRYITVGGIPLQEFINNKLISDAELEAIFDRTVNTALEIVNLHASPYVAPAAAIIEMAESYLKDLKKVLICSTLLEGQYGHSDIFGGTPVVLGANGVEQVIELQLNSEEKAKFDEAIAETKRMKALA

As to `NC(=O)N1c2ccccc2CC(=O)c2ccccc21`, the z-score in [1] is 0.598 (inactive).
`Clc1ccc2c(c1)C(N1CCNCC1)=Nc1ccccc1O2`: the fluorescence slope change in experiment [2] was 156% (active).
`C/C=C/C(=O)N(CC)c1ccccc1C`: the z-score in [1] was -0.426 (inactive). For the same compound, the compound was classed as inactive in experiment [3].
As for `Cn1cnc([N+](=O)[O-])c1Sc1ncnc2nc[nH]c12`, the fluorescence slope change in experiment [2] was 53.6% (active). Besides, in experiment [4], the AC50 was 6.61 µM (active). In addition, the inhibition in experiment [5] (at 0.5 µM) was -1.99% (inactive) and -33.4% (inactive); in [5] (measured here: combination with BGB IC40, at 0.05 µM), -14.2% and -22.8%; in [5] (setting [19]) it was -2.77% and -51.2%; in [5] (setting [20]) it was 10.1% and -28.7%; in [6] (at 0.5 µM) it was -39.2% (inactive) and -50.5% (inactive); in [6] (measured here: combination with BGB at IC20, at 0.5 µM) it was -37.7% and -16.5%. Moreover, the inhibition in experiment [6] (measured here: combination with cisplatin at IC20, at 0.5 µM) is -43.1% and -68.9%; in experiment [7] (at 0.5 µM), -1.96% (inactive) and 2.76% (inactive); in [7] (measured here: combo with BGB at IC20, at 0.5 µM), -3.82% and 4.08%; in experiment [7] (measured here: combo with cisplatin at IC20, at 0.5 µM) it was -5.61% and 15.3%; in experiment [8] (at 0.5 µM), 39.3% (inactive) and 42.9% (inactive); in experiment [8] (measured here: inhibition with BGB combination, at 0.05 µM) it was -15.3% and -18.7%. The inhibition is -7.01% and -1.15% in experiment [8] (measured here: inhibition with cisplatin combination, at 0.05 µM); -16.6% (inactive) and -22.7% (inactive) in [9] (at 0.5 µM); -17.1% and -11.6% in experiment [9] (setting [19]); -20.9% and -25.4% in experiment [9] (setting [20]); 90.9% and 88.9% in [10] (BGB combination, concentration series, at 5 µM); 37.4% (inactive) and 50.2% (inactive) in experiment [10] (at 0.5 µM). In addition, the inhibition in [10] (cisplatin combination, concentration series, at 5 µM) is 96.5% and 101%; in [11], -1.25% (inactive) and 13.6% (inactive); in experiment [11] (measured here: combo with BGB IC20), 5.14% and 24.1%; in [11] (measured here: combo with cisplatin IC20) it was -7.22% and 6.12%.
For the compound `NS(=O)(=O)c1cc(C2(O)NC(=O)c3ccccc32)ccc1Cl` (stereo not drawn), the fluorescence slope change in [2] is 22.1% (inactive).
Take `CN[C@H]1CC[C@@H](c2ccc(Cl)c(Cl)c2)c2ccccc21`: in experiment [1], the z-score was -0.0357 (inactive). In addition, the AC50 in experiment [3] is 26.3 µM (active).
With `CCc1nc(N)nc(N)c1-c1ccc(Cl)cc1`, the growth inhibition in experiment [12] was 0% (inactive) and -1% (inactive); in experiment [15] it was 94% (active) and 93% (active). The inhibition in experiment [13] was 66% (active) and 71% (active); in experiment [14], -5% (inactive) and 5% (inactive).
Regarding `CO[C@@]1(NC(=O)Cc2cccs2)C(=O)N2C(C(=O)O)=C(COC(N)=O)CS[C@@H]21`, in experiment [2], the fluorescence slope change is 94% (active). Also, in experiment [16], the SMN1 luciferase ratio came out at 1.2, the SMN2/SMN1 luciferase ratio is 1.24 (active) and the SMN2 luciferase ratio is 1.48.
In the case of `NCc1ccc(S(N)(=O)=O)cc1`, the fluorescence slope change in experiment [2] is 164% (active).
The same measure, in the same setting: for `O=C1C(CCS(=O)c2ccccc2)C(=O)N(c2ccccc2)N1c1ccccc1` (stereo not drawn) the value was 61.4% (active); for `COc1ccc(OC)c(C(O)CNC(=O)CN)c1` (stereo not drawn), 79.4% (active).
For the compound `CCCCC1=NC2(CCCC2)C(=O)N1Cc1ccc(-c2ccccc2-c2nn[nH]n2)cc1`, the z-score in experiment [1] is 0.146 (inactive).
`CCCCNC(=O)NS(=O)(=O)c1ccc(C)cc1`: the fold fluorescence in [17] was 3.24 [at 184.9 µM] (inactive).
Regarding `CN(C)CCOC(C)(c1ccccc1)c1ccccn1` (stereo not drawn), the z-score in experiment [1] was -0.0183 (inactive).
As to `c1ccc2c(c1)CCCC2C1=NCCN1` (stereo not drawn), in experiment [2], the fluorescence slope change is 13.8% (inactive).
The same measure, in the same setting: for `CC(C)NCC(O)c1cc(O)cc(O)c1` (stereo not drawn) the value was 14.9% (inactive); for `C=C(CC)C(=O)c1ccc(OCC(=O)O)c(Cl)c1Cl`, 85.9% (active).
Take `OCCN1CCN(CCCN2c3ccccc3Sc3ccc(Cl)cc32)CC1`: in experiment [2], the fluorescence slope change is 181% (active). Further, the normalised LDH release in [18] came out at 0.608.
For `CCN(CC)CCNC(=O)c1ccc(N)cc1`, in experiment [17], the fold fluorescence was 4.18 [at 212.5 µM] (inactive).
In the case of `Cc1ccc(S(=O)(=O)NC(=O)NN2CCCCCC2)cc1`, the fluorescence slope change in experiment [2] was 5.1% (inactive). In [17], the fold fluorescence was 4.87 [at 160.6 µM] (inactive).
As to `NS(=O)(=O)c1cc2c(cc1C(F)(F)F)NC(Cc1ccccc1)NS2(=O)=O` (stereo not drawn), the fluorescence slope change in experiment [2] was 16.6% (inactive).
On the same count and under the same terms, to `CC[N+](C)(C)c1cccc(O)c1` belongs 82.5% (active).
Take `CN(C)CCC[C@@]1(c2ccc(F)cc2)OCc2cc(C#N)ccc21`: in experiment [1], the z-score was 0.314 (inactive).
Regarding `Cc1nc2ccccn2c(=O)c1CCN1CCC(C(=O)c2ccc(F)cc2)CC1`, the z-score in experiment [1] is -1.94 (inactive).
As to `O=C(CCCN1CC=C(n2c(=O)[nH]c3ccccc32)CC1)c1ccc(F)cc1`, the fluorescence slope change in experiment [2] was 53.4% (active). In addition, in experiment [1], the z-score is 0.0538 (inactive).
Consider `CC(N=C(NC#N)Nc1ccncc1)C(C)(C)C` (stereo not drawn), for which the fluorescence slope change in experiment [2] is 190% (active). The z-score in experiment [1] is -0.52 (inactive). Besides, the fold fluorescence in [17] was 3.41 [at 203.8 µM] (inactive).
On to `CCCNC(=O)NS(=O)(=O)c1ccc(Cl)cc1`, for which the fluorescence slope change in experiment [2] was 6.6% (inactive).
